NPC1 promoter act – qHTS Assay for NPC1 Promoter Activators; AID 485313, 2010; Potency, µM (doses to about 9.22 µM), without a hit: at the top dose activation, hits mostly activators; 320,000 tested, 2.4% active; Huh7 NPC1 promoter luciferase reporter, 24 h; further: % of control where 0% means no effect; nearly all actives have a fitted effect of over 60% in size
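Cells: Huh7 expressing luciferase under the NPC1 promoter, 1500/well. Seeded 2 h, compound added, incubated 24 h at 37 °C. Luciferase reagent, 10 min ambient, then luminescence.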
FLuc modulator – qHTS profiling assay for firefly luciferase inhibitor/activator using purifed enzyme and Km concentrations of substrates (counterscreen for miR-21 project); Potency, µM (highest dose often 57.5 µM), for the others: top-dose activity change, negative = inhibition, most hits filed as inhibitors; purified FLuc, Km substrates, luminescence inhibition; 360,000 tested, 6.9% active; AID 588342, 2011;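 further: plate controls were vehicle for no effect and reference inhibitor for full effect; nearly all actives have a fitted effect of over 55% in size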
Target sequence (P08659 whole entry, looked up): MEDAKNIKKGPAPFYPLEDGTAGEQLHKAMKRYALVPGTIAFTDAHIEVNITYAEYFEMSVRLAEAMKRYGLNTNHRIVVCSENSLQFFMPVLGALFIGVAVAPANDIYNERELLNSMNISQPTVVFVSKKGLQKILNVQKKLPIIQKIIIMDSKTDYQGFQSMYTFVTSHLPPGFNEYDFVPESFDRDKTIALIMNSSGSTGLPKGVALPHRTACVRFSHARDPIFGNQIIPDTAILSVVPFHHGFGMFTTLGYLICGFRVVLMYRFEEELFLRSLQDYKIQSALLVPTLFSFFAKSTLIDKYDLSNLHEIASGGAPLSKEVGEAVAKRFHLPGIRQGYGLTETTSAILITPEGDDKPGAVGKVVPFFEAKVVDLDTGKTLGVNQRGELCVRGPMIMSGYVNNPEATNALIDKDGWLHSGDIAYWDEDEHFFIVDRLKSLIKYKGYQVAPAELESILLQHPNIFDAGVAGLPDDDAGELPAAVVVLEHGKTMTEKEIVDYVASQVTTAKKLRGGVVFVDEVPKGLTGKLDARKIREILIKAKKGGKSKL
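Purified P. pyralis luciferase (10nM final) with 10uM D-luciferin and 10uM ATP (Km levels) in 50mM Tris acetate pH 7.5, 10mM Mg acetate, 0.01% Tween-20, 0.05% BSA; qHTS 6-point titration, ~60 µM downward; luminescence read.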
Rab9 promoter act – qHTS Assay for Rab9 Promoter Activators; Potency, µM (doses to about 9.22 µM), without a hit: at the highest dose activation, negative = inhibition, hits mostly activators; 320,000 tested, 2.8% active; Huh7 Rab9 promoter-luciferase reporter, luminescence, 24 h; further: % of control where 0% means no effect; nearly all actives have a fitted effect of over 60% in size
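Huh7 reporter line, Rab9 promoter upstream of luciferase. Compound exposure 24 h at 37 °C in reduced-serum medium with 10% FBS. Read-out: luminescence.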
ELG1 DNA repair – qHTS screen for small molecules that inhibit ELG1-dependent DNA repair in human embryonic kidney (HEK293T) cells expressing luciferase-tagged ELG1 | HEK293T ELG1-luciferase reporter, luminescence, 16 h; DNA damage induced by 5-fluorouridine | Potency, µM (highest dose often 46.1 µM), without a hit: at the highest dose activity change, negative = inhibition, actives largely listed as inhibitors | 330,000 tested, 2.3% active; further: on the % scale 0 is the no-effect control and ±100 the full control effect; nearly all actives have a fitted effect of over 55% in size
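HEK293T cells expressing luciferase-tagged ELG1 (2,000/well) received 5-Fluorouridine plus compound or DMSO for 16 hr at 37 °C. Luciferase was read by ONE-Glo luminescence after 30 min at room temperature.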
SMN2 splice up – qHTS Assay for Enhancers of SMN2 Splice Variant Expression; HEK293 SMN2-luciferase splicing reporter, luminescence, 30-36 h; Potency, µM (doses to about 46.1 µM), for the others: at the top dose activity change, positive = activation, usual class: activators; 210,000 tested, 2.8% active; further: % of control where 0% means no effect; nearly all actives have a fitted effect of over 55% in size
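qHTS luciferase splicing reporter: luminescence rises when SMN2 exon 7 is included in transfected HEK293 cells. Compound exposure lasted 30-36 h at 37C, with 4.5 mM final sodium butyrate as control, followed by a ONE-Glo read.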
ELG1 genotox – qHTS screen for small molecules that induce genotoxicity in human embryonic kidney (HEK293T) cells expressing luciferase-tagged ELG1; HEK293T ELG1-luciferase reporter, luminescence, 16 h; Potency, µM (highest dose often 46 µM), without a hit: top-dose activity change, positive = activation, usual class: activators; 330,000 tested, 1.3% active; further: % of control where 0% means no effect; nearly all actives have a fitted effect of over 60% in size
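Cells (2,000/well) expressing the ELG1-luciferase fusion are dosed by pin tool and kept 16 hr at 37 °C, 5% CO2. Signal comes from ONE-Glo luciferase reagent after 30 min at room temperature.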
Starred values were filed as active, the others as inactive; ? = inconclusive; . = no result given. Only some compounds are listed: those with a hit (about 9.2% of all), similar ones and a draw of the others. The call rests on the fitted dose curve; in most records, active means well fitted curve in the direction sought with a large enough effect; inconclusive means small, poorly fitted or top-dose-only effect, or another doubt; inactive means no such curve, though single readings can be large; an effect the other way counts as inactive or inconclusive. Potency means the concentration at half of the fitted maximal effect.

SMILES	NPC1 promoter act	FLuc modulator	Rab9 promoter act	ELG1 DNA repair	SMN2 splice up	ELG1 genotox
Cn1c(O)c(N=Nc2ccc(F)cc2)c2ccccc21	4%	?	21%	9%	8%	2%
CCOc1ccc(NC(=O)CSC2=Nc3ccccc3C3=NC(CCC(=O)NCc4ccccc4)C(=O)N23)cc1 (stereo not given)	.	5%	.	.	.	.
Nc1nc2c(nc(Br)n2C2OC(CO)C(O)C2O)c(=O)[nH]1 (stereo not given)	.	.	.	.	-1%	.
O=C(NCCc1ccc2c(c1)OCCO2)c1ccccn1	2.2µM*	12µM*	2µM*	?	.	?
Fc1ccc(-c2cnc(-c3cccs3)o2)cc1	4µM*	6µM*	3.5µM*	?	17%	?
C=C1C=C(C(F)F)n2ncc(C(=O)Nc3ccccc3OCC)c2N1	.	0%	.	.	.	.
O=C(Cn1nc(C(=O)O)c2ccccc2c1=O)Nc1cc(Cl)cc(Cl)c1	1%	-1%	-3%	14%	.	0%
N#Cc1ccc(-c2ccc(F)cc2)nc1SCC(=O)Nc1sc2c(c1C#N)CCC2	-6%	0%	-2%	6.5µM*	-28%	0%
O=C(Nc1ccccc1O)c1ccc(Cl)cc1	3.2µM*	27µM*	?	?	-13%	?
CCn1c(-c2ccc(F)cc2)cnc1SCC(=O)N1CCCCC1C (stereo not given)	?	11µM*	?	?	1%	6.5µM*
O=C(COc1ccc(Br)cc1)Nc1cccc2cccnc12	.	-1%	.	.	.	.
COc1ccc(NC(=O)NC(C)c2c(-n3cccc3)sc3c2CCN(C)C3)c(OC)c1 (stereo not given)	.	-8%	.	.	.	.
Cc1onc(-c2c(Cl)cccc2Cl)c1C(=O)Nc1ccc(C(N)=O)cc1	1%	3%	2%	-5%	.	-15%
C=CCn1c(C)cc(C(=O)CSc2nnc(C3CC3)n2C2CC2)c1C	17%	3µM*	15%	?	.	11%
COc1cccc(-n2c(CN3CCN(c4ccccc4)CC3)nc3ccc([N+](=O)[O-])cc3c2=O)c1	0%	-1%	-2%	18µM*	-4%	1%
CCn1nnc2cc(C(=O)Nc3cccc(Cl)c3C)ccc21	.	4%	.	.	.	.
FC(F)(F)c1nc2ccccc2nc1N/N=C\c1ccccc1	0%	15µM*	7%	26%	-18%	1%
Cc1ccc(S(=O)(=O)c2c(Nc3cc(F)ccc3F)sc(C(=O)c3ccc(F)cc3)c2N)cc1	.	-1%	.	.	-9%	.
CC1(C)CC(=O)C2=C(C1)Oc1nc3ccccc3cc1C2C(C#N)C#N (stereo not given)	-22%	?	-17%	23µM*	4%	3%
CCc1ccn2cc(-c3ccc4c(c3)OCO4)nc2c1	?	0.06µM*	?	?	.	0.18µM*
CN(C)c1ccc(C(CNS(=O)(=O)c2ccc(Br)cc2)N2CCOCC2)cc1 (stereo not given)	.	-6%	.	.	.	.
CCOC(=O)c1nnc2c(-c3ccc(Cl)cc3)c(C)nn2c1N	.	0%	.	.	0%	.
Nc1cc(-c2cccc(Br)c2)nn1Cc1ccccc1	7%	?	5%	?	-40%	11%
Cc1ccnc(NC(=O)c2cc3ccccc3o2)c1	1.3µM*	0.27µM*	?	?	.	?
O=C(Cn1cnc2c(NC(=O)OCc3ccccc3)ncnc21)NCc1ccccn1	8%	?	1%	26%	.	5%
SMILES	NPC1 promoter act	FLuc modulator	Rab9 promoter act	ELG1 DNA repair	SMN2 splice up	ELG1 genotox
COc1ccc(NC(=O)Cc2nnc(SCC(=O)NC3CCCC3)n2C)cc1	-4%	-3%	-2%	21%	.	-1%
CCOC(=O)c1c(C)nc2sc3c(=O)n(-c4ccc(C(C)=O)cc4)cnc3c2c1-c1ccc(Cl)cc1	1%	2%	-6%	21µM*	-7%	-3%
Cc1c(NC(=O)c2cccc(NC(=O)COc3cccc(Br)c3)c2)c(=O)n(-c2ccccc2)n1C	.	.	.	23µM*	.	-11%
CCN(CC)S(=O)(=O)c1ccc(/C=C/C(=O)Nc2ccc(N3CCOCC3)cc2)cc1	-1%	-1%	-20%	5.2µM*	.	-13%
CC(=O)CSc1ncnc2nc[nH]c12	-5%	1%	0%	-7%	-19%	-3%
Cc1ccc(/C(N)=N/OC(=O)CCC2CCCCC2)cc1	11%	19µM*	18%	?	16%	9%
COCCn1c(=O)[nH]c2cc(C(=O)Nc3nnc(C)s3)ccc21	27%	13µM*	?	?	.	?
COc1cccc(NC(=O)Nc2ccc3c(c2)N(C)C(=O)CS3)c1	0%	12µM*	-3%	?	14%	-12%
C/C(=N\Nc1cc(C)nc(-c2ccccc2O)n1)c1ccccc1O	0%	15µM*	-2%	?	.	-14%
COc1ccccc1C(=O)N1CCN(c2nc3cc(C)c(C)cc3cc2C#N)CC1	2%	-14%	-3%	23µM*	-85%	0%
Cc1cc(NC(=O)c2cccs2)ncc1NC(=O)C(C)C	1.8µM*	15µM*	2.2µM*	?	.	-3%
c1ccc(CN2CCOCC2)cc1	0%	0%	2%	-2%	17%	3%
O=C1CC(c2ccc3c(c2)OCCO3)Oc2ccccc21 (stereo not given)	3.2µM*	21µM*	2.8µM*	?	.	?
Cc1ccc(NC(=O)c2cnn3c(C(F)F)cc(-c4ccccc4)nc23)cc1F	.	3%	.	.	-15%	.
Cc1ccc(S(=O)(=O)Nc2cccc(C(=O)NCC3(N4CCCCC4)CCCCC3)c2)cc1F	-1%	1%	-6%	1%	.	2%
COc1ccc(-c2cc(N3C(=O)Nc4ccccc4N3O)n[nH]2)cc1	-1%	11µM*	9%	7%	?	-3%
Cc1ccc2[nH]c(CSc3nnc(NC(=O)COc4ccccc4C)s3)cc(=O)c2c1	.	-18%	.	.	.	.
COCC(=O)Nc1c(C(=O)Nc2cccc(OC)c2)oc2ccccc12	3.5µM*	0%	3.5µM*	?	11µM*	?
COc1ccc(NC(=O)c2cc(C3CC3)nc3c2c(C)nn3-c2ccc(C)cc2)cc1OC	.	-2%	.	.	.	.
CC(=O)c1sc(NC(=O)c2ccccc2F)nc1C	1.4µM*	4.8µM*	0.45µM*	?	3.2µM*	2.9µM*
O=C1/C(=C/c2cccc([N+](=O)[O-])c2)Oc2cc(O)ccc21	13%	?	3%	?	.	0%
CCCNc1cc(=S)nc(N)[nH]1	2%	0%	-2%	?	.	-6%
COc1ccc(C(=O)COC(=O)CCc2ccccc2)cc1	-5%	27µM*	-2%	-1%	.	-3%
CCCC1=NN2C(=N)/C(=C\c3ccc(OCCOc4ccc(NC(C)=O)cc4)c(OC)c3)C(=O)N=C2S1	-2%	-1%	1%	13%	.	0%
COc1ccc(Nc2nc(-c3ccccc3)c3ccccc3n2)cc1	-1%	-18%	-1%	?	-23%	-8%
